Results on eight molecules are retold here after PubChem BioAssay (Tox21).

The nature of test [1]: qHTS assay for small molecule agonists of the p53 signaling pathway (AID 651631; calls by dose curve; further: nearly all actives have a fitted effect of over 15% in size). In outline: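 Agonist mode screen using a stably integrated beta-lactamase gene under p53 response elements in HCT-116 cells. Compound exposure lasts 16 h at 37 °C; fluorescence intensity is measured following 2 h FRET substrate loading.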
A general note: Quantitative high-throughput screening tests each substance at several concentrations.

Test [2] is described as follows: qHTS assay for small molecules that induce genotoxicity in human embryonic kidney cells expressing luciferase-tagged ATAD5 (AID 651632). Further: nearly all actives have a fitted effect of over 15% in size. In short, it runs like this: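 HEK293T cells carrying luciferase-tagged ATAD5 were given compound or DMSO vehicle and incubated 16 hr at 37C, 5% CO2. Luciferase activity was read after 30 min at room temperature with Amplite; a rise signals genotoxic stress.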

A short description of test [3]: qHTS assay for small molecule agonists of the p53 signaling pathway - cell viability (AID 651633; calls by dose curve;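 further: p53RE-bla HCT reporter cells with a stable beta-lactamase p53 reporter; series mostly up to about 83 µM; nearly all actives have a fitted effect of over 30% in size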). In outline: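 p53RE-bla cells, seeded at 4,000 per well and rested 5 h at 37 C/5% CO2, received compounds in DMSO for 16 h at 37 C. CellTiter-Glo was then added, and luminescence was read after 30 min at room temperature to gauge cytotoxicity.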
Test [4] is described as follows: qHTS assay for small molecules that induce genotoxicity in human embryonic kidney cells expressing luciferase-tagged ATAD5 - cell viability (AID 651634; calls by dose curve; further: nearly all actives have a fitted effect of over 25% in size). In short, it runs like this:
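HEK293T cells carrying luciferase-tagged ATAD5, 2,000 cells/well, exposed to compound for 15.5 hr at 37C. Viability read as live-cell protease activity by CellTiter-Fluor fluorescence after 30 min at 37C.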

The nature of test [5]: qHTS assay for small molecule disruptors of the mitochondrial membrane potential - cell viability (AID 720634; calls by dose curve;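 further: human HepG2 liver cancer cells; series mostly up to about 83 µM; nearly all actives have a fitted effect of over 20% in size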). In short, it runs like this: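 HepG2 cells, 2,000 per well, attached overnight, then treated 1 hr at 37 C, 5% CO2. Viability read as ATP by CellTiter-Glo luminescence after 30 min at room temperature. Read in the same wells as the m-MPI membrane-potential dye assay.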

A short description of test [6]: qHTS assay for small molecule disruptors of the mitochondrial membrane potential (AID 720635). Further: potency means the concentration at half of the fitted maximal effect. In short, it runs like this:
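HepG2 cells (2,000/well) attached overnight at 37C, then took compound for 1 hr at 37C, 5% CO2. Mito-MPS dye was added for 30 min; fluorescence was read at 490/535 nm (monomers) and 540/590 nm (aggregates).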

A short description of test [7]: qHTS assay to test for compound auto fluorescence at 590 nm (red) in HepG2 cells (AID 720674). In outline: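 Compound auto-fluorescence is scored relative to Rose Bengal sodium, measured at 540/590 nm in live HepG2 cultures after 1 hr compound contact (37 C, 5% CO2).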
Test [8] can be described thus: qHTS assay to test for compound auto fluorescence at 535 nm (green) in HepG2 cells (AID 720675).
Test [9] can be described thus: qHTS assay to test for compound auto fluorescence at 460 nm (blue) in HEK293 cells (AID 720678). In short, it runs like this:
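Triamterene serves as the blue fluorophore standard. Compound signal at 405/460 nm is read in HEK293 wells (2,000 cells, 10% dialyzed FBS) after overnight treatment at 37C.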

Test [10] in a line: qHTS assay to test for compound auto fluorescence at 590 nm (red) in HEK293 cells (AID 720679). In short, it runs like this:
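We plated HEK293 cells in 10% dialyzed FBS medium, let them adhere for 4-5 hr, then added 23 nL compound. Overnight at 37C and 5% CO2 preceded fluorescence measurement at 540/590nm.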

A short description of test [11]: qHTS assay to test for compound auto fluorescence at 535 nm (green) in HEK293 cells (AID 720680).
Test [12] in a line: qHTS assay to test for compound auto fluorescence at 460 nm (blue) in HEK293 cell free culture (AID 720681). In short, it runs like this:
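Test compounds were pinned into cell-free culture medium (DMEM with 10% FBS) and fluorescence was read directly at Ex/Em 405/460 nm. Signals were expressed as fluorescence equivalents of triamterene, with DMSO vehicle as control.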

A short description of test [13]: qHTS assay to test for compound auto fluorescence at 535 nm (green) in HEK293 cell free culture (AID 720682). In outline: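 No cells present: wells hold DMEM supplemented with 10% FBS, into which compound or vehicle is pinned. Green emission is then recorded (485 nm excitation, 535 nm emission) and scaled to fluorescein.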
Test [14] can be described thus: qHTS assay to test for compound auto fluorescence at 590 nm (red) in HEK293 cell free culture (AID 720683). In short, it runs like this:
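Tox21 10K library compounds were pinned into cell-free DMEM with 10% FBS and fluorescence was read at excitation 540 nm. Activity is expressed as Rose Bengal sodium equivalency.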

A short description of test [15]: qHTS assay to test for compound auto fluorescence at 590 nm (red) in HepG2 cell free culture (AID 720684). In outline:
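Red fluorescence (540 nm excitation, 590 nm emission) was measured after compound transfer into cell-free MEM supplemented with 10% FBS. Values are equivalencies against Rose Bengal sodium.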

Test [16] is described as follows: qHTS assay to test for compound auto fluorescence at 460 nm (blue) in HepG2 cell free culture (AID 720685). In outline:
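Compound (23 nL) or DMSO pinned into cell-free MEM with 10% FBS; blue fluorescence read at 405/460 nm excitation/emission, expressed as auto-fluorescence equivalency to triamterene.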

Test [17] in a line: qHTS assay to test for compound auto fluorescence at 535 nm (green) in HepG2 cell free culture (AID 720686).
Test [18] is described as follows: qHTS assay to test for compound auto fluorescence at 460 nm (blue) in HepG2 cells (AID 720687). In outline: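 Cells (2,000/well in MEM with 10% FBS) attached overnight at 37 C, then were exposed to compound or DMSO for 1 hr at 37 C, 5% CO2. Fluorescence read at Ex/Em 405/460 nm, expressed as triamterene-equivalent signal.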
The target of test [19] is Glucocorticoid receptor (Homo sapiens) (UniProt P04150). Put plainly: qHTS assay to identify small molecule agonists of the glucocorticoid receptor (GR) signaling pathway (AID 720691; active means well fitted activation curve with a large enough effect in the signal ratio in the repeat runs, not every such curve was filed as active; the % refers to the signal ratio; further: potency means the concentration at half of the fitted maximal effect). In short, it runs like this:
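GR-bla HeLa cells carrying a GRE-driven beta-lactamase reporter, exposed to compounds for 18 h at 37 C. Reporter activation read as fluorescence after 2 h with LiveBLAzer B/G FRET substrate at room temperature.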

Test [20] shares this target. Put plainly: qHTS assay to identify small molecule antagonists of the glucocorticoid receptor (GR) signaling pathway (AID 720692; active means well fitted inhibition curve with a large enough effect in the signal ratio in the repeat runs, not every such curve was filed as active; the % refers to the signal ratio). In short, it runs like this:
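GR-bla HeLa cells carrying a GRE-driven beta-lactamase reporter received compound after 4 h plating, then dexamethasone (5 nM final). After 18 h at 37C, the FRET substrate was loaded for 2 h at room temperature and fluorescence read.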

Results filed as inconclusive are left out. More than one record can exist for a structure, and the calls need not agree. Calls of active or inactive are those of the source. Unless noted, the call rests on the fitted dose curve; in most records, active means well fitted curve in the direction sought with a large enough effect in the repeat runs; inconclusive means weak or mixed curves; inactive means no such curve, though single readings can be large; an effect the other way counts as inactive or inconclusive. Residues, ends and D or L forms follow the SMILES beside them.

Sequence of Glucocorticoid receptor (Homo sapiens) (P04150 whole entry, looked up): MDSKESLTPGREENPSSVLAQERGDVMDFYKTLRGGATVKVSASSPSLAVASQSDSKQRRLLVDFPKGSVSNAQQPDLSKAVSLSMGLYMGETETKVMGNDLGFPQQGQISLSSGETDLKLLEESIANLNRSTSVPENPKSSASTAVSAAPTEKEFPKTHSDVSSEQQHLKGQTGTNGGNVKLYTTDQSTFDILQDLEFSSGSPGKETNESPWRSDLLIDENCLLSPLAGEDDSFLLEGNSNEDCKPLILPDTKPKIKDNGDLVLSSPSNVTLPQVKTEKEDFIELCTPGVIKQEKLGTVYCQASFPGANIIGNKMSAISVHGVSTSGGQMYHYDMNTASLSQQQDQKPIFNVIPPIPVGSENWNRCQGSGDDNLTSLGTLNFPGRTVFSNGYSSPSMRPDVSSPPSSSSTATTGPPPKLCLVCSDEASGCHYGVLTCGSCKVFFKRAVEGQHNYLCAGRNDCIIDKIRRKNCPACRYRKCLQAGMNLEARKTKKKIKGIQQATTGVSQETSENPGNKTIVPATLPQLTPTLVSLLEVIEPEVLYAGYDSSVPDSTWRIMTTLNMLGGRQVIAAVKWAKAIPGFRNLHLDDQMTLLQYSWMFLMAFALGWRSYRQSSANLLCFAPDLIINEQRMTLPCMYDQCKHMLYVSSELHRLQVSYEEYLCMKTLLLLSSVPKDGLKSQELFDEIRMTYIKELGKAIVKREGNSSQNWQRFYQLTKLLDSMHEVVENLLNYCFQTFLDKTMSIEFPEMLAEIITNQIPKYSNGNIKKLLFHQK

In the case of `COC(=O)[C@H](Cc1ccccc1)NC(=O)[C@@H](N)CC(=O)O` (H-Asp-Phe-OMe), the Potency entry in test [1], in [2], in test [3], in [4], in test [5] and in test [6] was “inactive” throughout. In addition, in test [19], the Potency entry is “inactive”. The call in [7], in [8], in test [9], in test [10], in [11] and in test [12] was inactive. For the same molecule, the molecule was classed as inactive in [13], in [14], in test [15], in test [16], in test [17] and in test [18]. The outcome in test [20] was inactive.
Turning to `CCCNC(=O)NS(=O)(=O)c1ccc(Cl)cc1`, the Potency result in [1], in test [3], in [4], in test [5], in test [6] and in test [19] was “inactive” each time. The outcome in [7], in test [8], in [9], in [10], in test [11] and in [12] was inactive. Moreover, the molecule was called inactive in test [13], in [14], in test [15], in [16], in test [18] and in test [20].
For `NC(=O)NC1NC(=O)NC1=O` (configuration not stated), the Potency entry in [1], in test [3], in test [4], in [5], in test [6] and in test [19] was “inactive” each time. Moreover, the call in test [7], in test [8], in [9], in [10], in test [11] and in [12] was inactive. The molecule was classed as inactive in test [13], in test [14], in test [15], in test [16], in [17] and in test [20].
Regarding `Nc1ccn([C@H]2CC[C@@H](CO)O2)c(=O)n1`, the Potency entry in test [1], in test [2], in test [3], in test [4], in [5] and in [6] was “inactive” in each case. The call in [7], in [8], in test [9], in test [10], in test [11] and in test [12] was inactive. In addition, the molecule was classed as inactive in [13], in [14], in [15], in [16], in test [17] and in test [18].
Consider `CC(=O)Nc1nnc(S(N)(=O)=O)s1`, for which the Potency entry in [1], in [3], in test [4], in test [5], in test [6] and in test [19] was “inactive” throughout. In addition, the molecule was called inactive in test [7], in test [8], in [9], in test [10], in test [11] and in [12]. Further, the outcome in test [13], in [14], in test [15], in test [16], in [17] and in test [20] was inactive.
Regarding `CCCCC(CC)COC(=O)/C=C/c1ccc(OC)cc1` (configuration not stated), the Potency entry in test [1], in test [3], in test [4], in test [5] and in [19] was “inactive” in each case. Further, the Potency in test [6] is 54.2 µM (active). Further, the outcome in [7], in test [8], in test [9], in [10], in test [11] and in test [12] was inactive. Also, the outcome in test [13], in test [14], in test [15], in [16], in test [18] and in [20] was inactive.
Turning to `CC(O)C(=O)O` (configuration not stated), the Potency entry in test [1], in [2], in test [3], in test [4], in test [5] and in test [6] was “inactive” in each case. Also, the result in [7], in test [8], in test [9], in test [10], in test [11] and in test [12] was inactive. Moreover, the molecule was classed as inactive in test [13], in [14], in [15], in test [16], in test [17] and in test [18].
`Cc1cc(=O)[nH]c(=S)[nH]1`: the Potency result in [1], in test [3], in test [4], in test [5] and in test [6] was “inactive” throughout. Also, the outcome in [7], in [8], in [9], in test [10], in test [11] and in [12] was inactive. Further, the molecule was called inactive in test [13], in test [14], in [15], in test [16], in [17] and in test [18]. Also, in [20], the molecule was called inactive. In addition, the Potency in test [19] is 23.9 µM (active) and inactive.
